{
  "source": "paper PMC4336329",
  "about": "(PLoS ONE, 2015)",
  "note": "Among all 310,000 compounds or so, about 14,000 (4.5%) showed an effect of 50% or more. Effects have a minus sign here. For the sample, strong results were picked, then their nearest neighbours and some compounds at random.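 Also: peak tail current of the secondary pulse compared with the same well before compound.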",
  "data": [
    {"biological_target": "human ether-à-go-go-related gene (hERG) potassium channel (human, UniProt Q12809)", "sequence (Q12809 whole entry, looked up)": "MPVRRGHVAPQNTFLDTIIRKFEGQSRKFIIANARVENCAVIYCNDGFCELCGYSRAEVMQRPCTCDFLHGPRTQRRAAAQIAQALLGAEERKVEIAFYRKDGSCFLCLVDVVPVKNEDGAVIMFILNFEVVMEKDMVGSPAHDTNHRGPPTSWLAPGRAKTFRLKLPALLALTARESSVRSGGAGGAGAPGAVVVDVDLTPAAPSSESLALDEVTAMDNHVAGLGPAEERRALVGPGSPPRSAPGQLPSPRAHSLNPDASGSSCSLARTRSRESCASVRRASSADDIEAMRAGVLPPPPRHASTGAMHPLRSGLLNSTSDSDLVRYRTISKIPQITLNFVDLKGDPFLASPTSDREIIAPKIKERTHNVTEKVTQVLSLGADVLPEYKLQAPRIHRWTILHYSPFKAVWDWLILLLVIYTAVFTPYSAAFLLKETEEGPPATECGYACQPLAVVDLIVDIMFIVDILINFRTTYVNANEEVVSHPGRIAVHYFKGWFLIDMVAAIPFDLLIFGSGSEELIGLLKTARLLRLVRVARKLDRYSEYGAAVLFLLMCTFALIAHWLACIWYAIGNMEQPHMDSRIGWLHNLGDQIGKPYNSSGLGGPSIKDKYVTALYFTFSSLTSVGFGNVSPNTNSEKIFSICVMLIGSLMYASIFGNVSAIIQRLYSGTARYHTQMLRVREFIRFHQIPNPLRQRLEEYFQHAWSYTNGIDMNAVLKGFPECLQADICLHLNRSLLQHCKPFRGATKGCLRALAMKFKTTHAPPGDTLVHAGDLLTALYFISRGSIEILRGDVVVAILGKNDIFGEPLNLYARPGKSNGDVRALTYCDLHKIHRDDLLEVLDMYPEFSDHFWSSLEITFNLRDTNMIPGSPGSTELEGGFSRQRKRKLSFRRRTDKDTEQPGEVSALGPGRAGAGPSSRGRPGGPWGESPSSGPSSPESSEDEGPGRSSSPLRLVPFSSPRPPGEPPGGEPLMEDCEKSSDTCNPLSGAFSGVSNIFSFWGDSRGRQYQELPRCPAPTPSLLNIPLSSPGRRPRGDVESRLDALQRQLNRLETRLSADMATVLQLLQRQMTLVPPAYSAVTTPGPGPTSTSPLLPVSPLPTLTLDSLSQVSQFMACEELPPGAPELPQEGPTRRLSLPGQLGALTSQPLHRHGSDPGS", "assay": "primary screen, population patch clamp on CHO cells stably expressing hERG; higher = less effect of the substance", "units": {"hERG current change (%, negative = inhibition) at 10uM": "%"}, "values": [
      {"smiles": "COc1ccc(N2C(=O)CC(Nc3cccc(C(C)=O)c3)C2=O)cc1OC", "note": "(stereo not drawn)", "hERG current change (%, negative = inhibition) at 10uM": 7.07},
      {"smiles": "N#Cc1ccccc1NC(=O)COC(=O)CCc1ccccc1", "hERG current change (%, negative = inhibition) at 10uM": -14.9},
      {"smiles": "Cc1ccc(S(=O)(=O)N(CC(=O)NCc2cccnc2)C2CCCCC2)cc1", "hERG current change (%, negative = inhibition) at 10uM": -63.3},
      {"smiles": "O=C(c1ccc(F)cc1)N1CCN(c2ccc([N+](=O)[O-])c(N3CCOCC3)c2)CC1", "hERG current change (%, negative = inhibition) at 10uM": -58.3},
      {"smiles": "S=C(Cc1ccc(Cl)cc1)N1CCOCC1", "hERG current change (%, negative = inhibition) at 10uM": 11.1},
      {"smiles": "Cc1cccc(-c2sc(Nc3ccccc3)n[n+]2-c2ccc(F)cc2)c1.[Cl-]", "hERG current change (%, negative = inhibition) at 10uM": 21.7},
      {"smiles": "CCN1CCN(CC(=O)Nc2ccc(N(C)C)cc2)CC1.O=C(O)C(=O)O", "hERG current change (%, negative = inhibition) at 10uM": -2.52},
      {"smiles": "Cc1ccc(-n2nnnc2SCC(=O)NNC(=O)c2ccco2)cc1C", "hERG current change (%, negative = inhibition) at 10uM": 24.3},
      {"smiles": "CCn1c(=O)c(=O)[nH]c2cc(C(=O)NC(C)c3ccc(S(N)(=O)=O)cc3)ccc21", "note": "(stereo not drawn)", "hERG current change (%, negative = inhibition) at 10uM": 3.47},
      {"smiles": "Cc1cccc2c1N(CCOc1ccc(C(C)(C)C)cc1)C(=O)C2=O", "hERG current change (%, negative = inhibition) at 10uM": -7.48},
      {"smiles": "O=S(=O)(c1ccccc1)c1nc(-c2ccccc2)oc1NCCCN1CCOCC1", "hERG current change (%, negative = inhibition) at 10uM": -43.9},
      {"smiles": "Cn1c(=O)c2c(=O)cc(NNC(=O)C(C)(C)C)[nH]c2n(C)c1=O", "hERG current change (%, negative = inhibition) at 10uM": 0.349},
      {"smiles": "CCOC(=O)C(NC(=O)Cc1ccccc1)(Nc1cc(C)on1)C(F)(F)F", "note": "(stereo not drawn)", "hERG current change (%, negative = inhibition) at 10uM": 3.97},
      {"smiles": "COc1ccc(Cl)cc1Nc1nc(-c2cccnc2)cs1", "hERG current change (%, negative = inhibition) at 10uM": 5.19},
      {"smiles": "O=C(OCc1ccccc1)N1CCOCCN(C(=O)OCc2ccccc2)CCOCC1", "hERG current change (%, negative = inhibition) at 10uM": -64},
      {"smiles": "Cn1c(=O)c2c(nc(CN3CCCCC3)n2CCCc2ccccc2)n(C)c1=O", "hERG current change (%, negative = inhibition) at 10uM": -29.1},
      {"smiles": "Cc1ccc(O)c(CNCCNCc2cc(C)ccc2O)c1", "hERG current change (%, negative = inhibition) at 10uM": -11.9},
      {"smiles": "CCOc1ccc(OCC)c(NC(=O)C2CCN(c3ncccn3)CC2)c1", "hERG current change (%, negative = inhibition) at 10uM": -30},
      {"smiles": "COc1ccc(/C=C(\\NC(=O)/C=C/c2ccco2)C(=O)NCCc2nc3ccccc3[nH]2)cc1", "hERG current change (%, negative = inhibition) at 10uM": -56.6},
      {"smiles": "CN(Cc1c(C(=O)N/N=C/c2cccc(O)c2)nnn1-c1nonc1N)C1CCCCC1", "hERG current change (%, negative = inhibition) at 10uM": -2.25},
      {"smiles": "O=C(CSCc1ccc([N+](=O)[O-])cc1)NC1CC1", "hERG current change (%, negative = inhibition) at 10uM": -29.7},
      {"smiles": "COc1ccccc1C(=O)Nc1ccc(S(=O)(=O)N2CCc3ccccc32)cc1", "hERG current change (%, negative = inhibition) at 10uM": -77},
      {"smiles": "Cc1noc(C)c1COC(=O)CCN1c2ccccc2Sc2ccccc21", "hERG current change (%, negative = inhibition) at 10uM": 7.54},
      {"smiles": "COc1cccc2sc(N(CCCN(C)C)C(=O)c3sc4ccccc4c3Cl)nc12.Cl", "hERG current change (%, negative = inhibition) at 10uM": -24.6},
      {"smiles": "O=C1CC(c2ccccc2)CC(O)=C1C=NC1CCCC1", "note": "(stereo not drawn)", "hERG current change (%, negative = inhibition) at 10uM": -5.2},
      {"smiles": "CCOc1ccccc1C(=O)OCC(=O)Nc1ccc(OC(F)F)cc1", "hERG current change (%, negative = inhibition) at 10uM": -54},
      {"smiles": "Cc1cc2c(cc1S(=O)(=O)Nc1cccc(F)c1)n(C)c(=O)c(=O)n2C", "hERG current change (%, negative = inhibition) at 10uM": -10.9},
      {"smiles": "N#C/C(=C\\c1ccccc1[N+](=O)[O-])C(=O)NC1CCCCC1", "hERG current change (%, negative = inhibition) at 10uM": -13.9},
      {"smiles": "O=C(NCc1ccco1)c1ccc(COc2ccc(Cl)cc2)cc1", "hERG current change (%, negative = inhibition) at 10uM": 0.911},
      {"smiles": "CN(Cc1nc2ccccc2c(=O)[nH]1)Cc1cc(=O)oc2ccc3ccccc3c12", "hERG current change (%, negative = inhibition) at 10uM": -10.1},
      {"smiles": "O=c1[nH]c2ccc(Cl)cc2c(-c2ccccc2)c1N1CCN(CCO)CC1", "hERG current change (%, negative = inhibition) at 10uM": -64.6},
      {"smiles": "CCOc1ccc(-c2nnc3n2N=C(c2ccc(OC)cc2)CS3)cc1", "hERG current change (%, negative = inhibition) at 10uM": 0.919},
      {"smiles": "CCOC(=O)C1CCN(C(=O)c2cc(S(=O)(=O)N3CCOCC3)c(Cl)cc2Cl)CC1", "hERG current change (%, negative = inhibition) at 10uM": -50.1},
      {"smiles": "CC(NCc1ccc(S(N)(=O)=O)cc1)C(=O)Nc1cc([N+](=O)[O-])ccc1Cl", "note": "(stereo not drawn)", "hERG current change (%, negative = inhibition) at 10uM": -45.8},
      {"smiles": "Cc1nn(C)cc1/C=N/NC(=O)c1sc2ccccc2c1Cl", "hERG current change (%, negative = inhibition) at 10uM": -6.47},
      {"smiles": "CC(C)C(=O)NC(=S)Nc1sc2c(c1C(N)=O)CCCC2", "hERG current change (%, negative = inhibition) at 10uM": 13.5},
      {"smiles": "CCN(CC)C(=O)Cn1cc(S(=O)(=O)CC(=O)Nc2ccc(C(N)=O)cc2)c2ccccc21", "hERG current change (%, negative = inhibition) at 10uM": 18.2},
      {"smiles": "Cc1cc(N2CCN(C)CC2)nc2ccc(NC(=O)CCC(=O)NCc3ccco3)cc12", "hERG current change (%, negative = inhibition) at 10uM": 7.05},
      {"smiles": "COc1cc(OC)cc(C(=O)NCCCN2CCN(CCCNC(=O)c3cc(OC)cc(OC)c3)CC2)c1", "hERG current change (%, negative = inhibition) at 10uM": -48.8},
      {"smiles": "COc1ccc(CN(C)C(=O)c2ccc(NS(=O)(=O)c3ccc(F)cc3)cc2)c(OC)c1", "hERG current change (%, negative = inhibition) at 10uM": 3.52},
      {"smiles": "Fc1ccc(CN2CCN(c3ncnc4scc(-c5ccc(F)cc5)c34)CC2)cc1", "hERG current change (%, negative = inhibition) at 10uM": 5.9},
      {"smiles": "Cc1cccc(NC(=O)CSc2nncn2-c2ccccn2)c1", "hERG current change (%, negative = inhibition) at 10uM": -1.31},
      {"smiles": "Cc1ccc(-c2cc(C(=O)N3CCOCC3)c3cc(C)ccc3n2)cc1", "hERG current change (%, negative = inhibition) at 10uM": -4.82},
      {"smiles": "Cc1cc(CN2CCC(n3nccc3NC(=O)c3ccccc3Cl)CC2)cc(C)c1O", "hERG current change (%, negative = inhibition) at 10uM": -74.2},
      {"smiles": "COc1ccccc1N1CCN(c2ccc3ccccc3n2)CC1", "hERG current change (%, negative = inhibition) at 10uM": -36.5}
    ]}
  ]
}
